Experimental data as given in PubChem BioAssay AID1845227 (National Center for Advancing Translational Sciences (NCATS), 2023).
Results filed as inconclusive are left out. Calls follow the shape of the dose curve; as a rule, active = well fitted inhibition curve with a large enough effect; inconclusive = small, poorly fitted or top-dose-only effect; inactive = no such curve, though single readings can be large or run the other way.

Each molecule was assayed against Luciferin 4-monooxygenase (Photinus pyralis) (UniProt P08659) (assay: Confirmatory firefly luciferase (FLuc) qHTS assay for identification of artifact compounds). Conditions: purified FLuc enzyme, luminescence, 5 min; series mostly up to 38.9 µM; activity change, negative = inhibition: at the top concentration.
Summary of the method: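 Purified Photinus pyralis luciferase (10 nM) with D-luciferin and ATP each 10 uM, pH 7.6 Tris-acetate; compounds preincubated 15 min with substrate, 5 min after enzyme; luminescence normalized to no-enzyme and DMSO, 4-parameter Hill fit.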
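Also: 0% = DMSO and -100% = no enzyme control.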

Activity change, negative = inhibition, inactive:
O=c1cc(-c2ccc(O)cc2)oc2cc(O[C@@H]3O[C@H](CO)[C@H](O)[C@H](O)[C@H]3O)cc(O)c12 4.69%
Cc1ccc(Nc2c(-c3ccsc3)nc3cccc(C)n23)cc1 -11.5%
CC(C)(C)OC(=O)N1CCN(c2ccc(NCc3ccc(-c4ccc(C#N)cc4)nc3)cc2)CC1 -2.91%
Cc1ccc(C2C=C(c3ccccc3)Nc3nc(NS(=O)(=O)c4ccccc4)nn32)cc1 (stereo not drawn) -2.75%
CCOC(=O)c1ccc(N2C(=O)c3n[nH]c(-c4ccco4)c3C2c2ccc(C)cc2)cc1 (stereo not drawn) -2.41%
O=C(Nc1ccc(Oc2ccccc2)cc1)Nc1nnc(-c2ccncc2)s1 0.508%
O=S(=O)(c1ccc2c(c1)OCCO2)N1CCN(S(=O)(=O)c2c(F)cccc2F)CC1 20.4%
O=C(Nc1ccc(F)cc1F)c1ccc(-n2cnnc2)cc1 -4.99%
CCCOc1ccc(C(=O)Nc2ccc3oc(-c4ccncc4)nc3c2)cc1 111%
COc1ccc(-c2nnc3n2N=C(c2cc(OC)ccc2OC)CS3)c(OC)c1 5.63%
Cc1ccc(CN(C(=O)COc2ccc([N+](=O)[O-])cc2)c2ccccn2)cc1 -0.0502%
COc1cccc(-c2nnc(Nc3nc4ccc(OC)cc4s3)o2)c1 1.25%
O=C(Nc1cc(-c2ccc(Cl)cc2)no1)c1ccc(F)cc1 -4.74%
CCc1ccc(S(=O)(=O)c2nnn3c2nc(N2CCOCC2)c2sccc23)cc1 0.839%
COc1ccc(NC(=O)Cn2c(=O)n(CCc3ccccc3)c(=O)c3c4c(sc32)CCCC4)cc1 2.55%
CNCc1nc(-c2ccc[nH]2)c2cc(Cl)ccc2n1 -3.62%
CO[C@@H]1[C@@H](O[C@@H]2O[C@H](C)[C@@H](O[C@H]3C[C@@](C)(O)[C@@H](OC(=O)CC(C)C)[C@H](C)O3)[C@H](N(C)C)[C@H]2O)[C@@H](CC=O)C[C@@H](C)C(=O)/C=C/C2OC2C[C@@H](C)OC(=O)C[C@H]1OC(C)=O (stereo partly drawn) 6.04%
Cc1ccc2nc(-c3cccs3)c(Nc3ccccc3)n2c1 -9.97%
O=C(COc1ccccc1C(=O)Nc1ccccc1)Nc1cccc([N+](=O)[O-])c1 4.06%
CCCn1c(-c2cccc(Br)c2)nc2ccccc21 -3.37%
CC(=O)c1ccc(NS(=O)(=O)c2ccc(-c3cc(C)no3)s2)cc1 1.7%
COc1cc(=O)n2c(c1C(=O)N(C)Cc1nccs1)CCN(Cc1cc(C)cc(C)c1)CC2 2.07%
O=C1Nc2ccccc2/C1=C\c1ccc(O)cc1 0.923%
COc1ccc(NC(=O)c2ncoc2-c2ccco2)cc1Cl -4.3%
CO[C@H]1[C@@H](O)[C@H](N)[C@@H](O[C@H]2O[C@H]([C@H](C)N)CC[C@H]2N)[C@H](O)[C@@H]1N(C)C(=O)CN -3.49%
COc1ccc(-c2noc(N3CCC(C(=O)N4CCN(c5cccc(C)c5C)CC4)CC3)n2)cc1 60.8%
Cc1cccc(C(=O)Nc2ccc(-c3nc4ncccc4o3)cc2C)c1 -3.06%
COc1cc(C2C(C(=O)Nc3ccc(Cl)cc3)=C(C)Nc3nc(SC)nn32)cc(OC)c1OC (stereo not drawn) -10.6%
O=C(c1ccc2c(c1)N(Cc1ccccc1)C(=O)c1ccccc1S2(=O)=O)N1CCN(c2ccccc2)CC1 3.03%
CCc1ccccc1NC(=O)c1nc(-c2ccncc2)no1 44.2%
O=C(O)CCCC/C=C\C[C@@H](O)/C=C/C=C/C=C\[C@@H](O)CCCC(=O)O -5.27% [at 0.322 µM]
C[C@H](CCC(=O)NCCS(=O)(=O)O)C1CC[C@H]2C3CC[C@@H]4C[C@H](O)CC[C@]4(C)C3C[C@H](O)[C@]12C (stereo partly drawn) -6%
COc1ccc(-n2c(=O)c3ccc(C(=O)NCc4ccc(C)cc4)cc3n(Cc3ccc(Cl)cc3)c2=O)cc1 10.2%
